# Compounds with a hit are over-represented: about 3.5% of the library has one in this group of screens.
# FBW7 activator: activators of human E3 ligase FBW7; Q969H0; AlphaScreen FBW7–phospho-cyclin E peptide binding, activator screen; normalized activity (activation), % at 26.1 µM; 650,000 compounds, 0.13% hits; AID 1259310; in the data active = normalized activity above about 1.9%;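 note: purified mutant Fbw7 with reduced substrate affinity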
# GPR151 ag: activators of human GPR151. activation, % at 11.2 µM. AID 1508602. PathHunter beta-arrestin GPR151 cells, luminescence. 650,000 compounds, 1% hits. Q8TDV0; in the data active = activation above about 4.9%;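 note: 0% = median of compound wells and 100% = cells with positive control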
# TEAD-YAP inh: TEAD-YAP interaction inhibition; inhibition, % at 9.12 µM; 640,000 compounds, 1.4% hits; HEK-TIYL cells, TEAD-Gal4/YAP UAS-luciferase luminescence; in the data active = inhibition above about 32%;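 note: 0% = median of test compound wells and 100% = reference inhibitor wells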
# MITF primary: inhibitors of human MITF. inhibition, % at 2.6 µM. 650,000 compounds, 0.91% hits. AlphaScreen MITF homodimerization, bead proximity signal. O75030; in the data active = inhibition above about 50%;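 note: 0% = vehicle wells with protein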
# Target sequence (O75030 whole entry, looked up): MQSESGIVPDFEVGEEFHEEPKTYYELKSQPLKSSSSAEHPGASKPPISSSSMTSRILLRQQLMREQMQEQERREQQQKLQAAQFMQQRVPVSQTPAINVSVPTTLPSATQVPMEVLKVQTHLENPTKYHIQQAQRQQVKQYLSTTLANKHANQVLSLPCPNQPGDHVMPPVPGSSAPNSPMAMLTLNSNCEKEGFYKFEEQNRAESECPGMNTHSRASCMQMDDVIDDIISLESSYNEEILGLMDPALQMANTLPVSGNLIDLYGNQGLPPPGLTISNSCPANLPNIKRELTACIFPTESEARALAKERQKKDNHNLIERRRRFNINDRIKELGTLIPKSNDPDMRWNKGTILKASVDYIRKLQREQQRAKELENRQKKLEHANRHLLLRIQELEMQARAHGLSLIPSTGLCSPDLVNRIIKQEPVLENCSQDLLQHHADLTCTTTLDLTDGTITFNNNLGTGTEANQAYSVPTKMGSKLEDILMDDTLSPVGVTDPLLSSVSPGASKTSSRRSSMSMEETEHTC
# * hit, by the source's call.
SMILES,FBW7 activator,GPR151 ag,TEAD-YAP inh,MITF primary
COc1cccc(CC(=O)NCC2COc3ccccc3O2)c1OC (stereo unspecified),-0.2,-0.4,0.7,3.6
COc1cccc(CSc2nc3ccncc3[nH]2)c1,-0.3,-1.2,69.1*,-2.7
Cc1ccc(Oc2nc3ccccn3c(=O)c2/C=C(\C#N)C(=O)N2CCOCC2)c(C)c1,0.0,0.5,34.3*,3.6
CC(C)c1ccc(Nc2nccn3c(-c4ccc(O)cc4)cnc23)cc1,0.9,2.5,-9.9,5.0
COC(CN(C)C1=NC(=O)/C(=C\c2ccc(SC)cc2)S1)OC,0.1,-1.3,42.2*,5.4
COc1ccc(I)cc1S(=O)(=O)N1CCN(Cc2ccccc2)CC1,0.0,1.2,3.6,2.7
O=C(c1ccc2cncc(-c3ccccc3)c2n1)N1CCCCC1,-1.0,-1.0,49.5*,-15.6
Cc1sc2ncnc(NCCC3=CCCCC3)c2c1C,0.2,0.3,44.4*,1.7
Oc1cccc(-c2cnc3ccc(NC4CCOCC4)nn23)c1,2.2*,0.1,33.1*,9.3
Cc1ccc(C(=O)OCC(=O)COC(=O)c2ccc(C)s2)s1,0.6,0.4,-8.8,10.4
CCOc1ccc(N2C(=O)CC(N3CCN(C/C=C/c4ccccc4)CC3)C2=O)cc1 (stereo unspecified),-0.2,-0.3,-11.3,-10.3
CCC(C)(C)NS(=O)(=O)c1ccccc1[N+](=O)[O-],0.0,0.7,0.4,-2.5
COc1cc(CC2(CCC(=O)NCC(C)Oc3cccnc3)CCC(=O)N2)ccc1F (stereo unspecified),2.1*,0.0,-3.6,16.8
c1csc(-c2cnc3ccc(NC4CCOCC4)nn23)c1,0.0,-1.2,46.7*,-8.4
COc1ccc(/C=C/C(=O)Nc2ccccc2C(=O)O)cc1OC,0.0,-10.5,83.6*,1.4
CCOc1ccc(Br)cc1C(=O)N/N=C/c1cccs1,0.2,-1.5,54.9*,21.7
CC(C)N(Cc1nc(-c2ccccc2)no1)C(=O)c1ccccc1F,0.6,-0.9,11.5,13.4
O=C(c1ccc(S(=O)(=O)c2cccc(Cl)c2)c([N+](=O)[O-])c1)N1CCOCC1,-0.1,1.7,32.0*,-0.2
CCOc1cccc(/C=N/NC(=S)Nc2ccccc2[N+](=O)[O-])c1O,-0.3,3.2,71.4*,12.0
O=C1c2cc(N3CCOCC3)c([N+](=O)[O-])cc2C(=O)N1Cc1ccccc1,-0.1,-1.5,-3.6,13.0
C=CCN(CC=C)C(=S)NC(=O)c1ccc(F)cc1,-0.1,0.3,19.5,-10.0
Nc1ccc(-c2cnc3c(Nc4ccc5[nH]ccc5c4)nccn23)cc1,0.1,-0.4,68.9*,8.8
CC(C)(C)c1ccc(C(=O)Nc2sc3c(c2C(=O)O)CCC3)cc1,0.0,0.4,89.0*,-0.8
CCCC(=O)NC(c1ccc(C)cc1)c1ccc2cccnc2c1O (stereo unspecified),-0.5,0.6,69.2*,4.0
Cc1ccc(Nc2cc(=O)n(C)c(=O)n2C)cc1,0.5,0.7,9.0,-14.9
SMILES,FBW7 activator,GPR151 ag,TEAD-YAP inh,MITF primary
Cc1ccc(S(=O)(=O)n2cnc3cc(C)c(C)cc32)cc1,0.1,-0.1,-6.0,11.8
C[C@@H]1O[C@@H](OC[C@H]2OC(Oc3c(-c4ccc(O)c(O)c4)oc4cc(O)cc(O)c4c3=O)[C@H](O)[C@@H](O)[C@@H]2O)[C@H](O)[C@H](O)[C@H]1O (stereo partly specified),-0.3,-0.1,6.7,82.1*
CCNCc1cc(Br)ccc1OC,0.3,1.3,8.5,14.4
Cc1ccc(-c2nc(-c3ccc(Cl)cc3)no2)cc1[N+](=O)[O-],-0.1,0.2,0.5,0.3
COc1ccc(C2=C/C(=C(/C#N)C(=O)Nc3nccs3)c3cc(C)ccc3O2)cc1,0.8,0.7,-29.0,5.1
CC(C)(C)NC(=O)C(=O)N/N=C/c1ccccc1O,-1.8,0.1,-44.4,53.0*
COC(=O)c1c(C)oc2c1cc(NS(=O)(=O)c1ccc(OC)cc1)c1ccccc12,-0.1,-1.4,50.8*,2.0
CCOC(=O)C1CCCN(C(=O)c2cc3c(-c4cccc(OC)c4)nn(C)c3s2)C1 (stereo unspecified),0.0,-1.1,38.3*,-12.3
OCCCNc1ccc2ncc(-c3ccc(F)c(Cl)c3)n2n1,0.2,1.6,-3.1,-11.0
CC(C)(C)c1ccc(-c2nc3cc(NC(=S)NC(=O)c4ccco4)ccc3o2)cc1,1.0,4.7,43.4*,12.7
c1ccc(CCCN2CCc3nc4ncccc4cc3C2)cc1,0.1,-0.1,-12.1,-2.0
c1ccc(CCNc2c3c(nc4ccccc24)CCC3)cc1,0.5,-0.1,38.8*,-14.3
Cc1ccc(C)n1-c1ccc(Br)cc1C(=O)O,-0.8,-0.7,-0.6,82.0*
CO[C@H]1[C@H](NC(=O)c2ccccn2)c2ccccc2C12CCN(C(=O)c1cncs1)CC2,-0.3,-1.1,-7.0,-0.1
CCOCCOC(=O)c1[nH]c2c(c1C)C(=O)CC(c1ccccc1)C2 (stereo unspecified),0.1,-0.1,48.9*,8.8
O=C(Nc1c2c(nn1-c1ccc(F)cc1)CS(=O)(=O)C2)C1CC1,-0.1,-0.3,4.1,-11.4
Fc1ccc(-c2cc3c(nn2)Nc2ccccc2N3)cc1,0.0,-4.6,85.7*,4.7
CCOC(=O)c1c(C(F)(F)F)nc2n1CCN(C(=O)c1ccn(C)n1)C2,0.2,-0.5,-1.5,-0.3
COc1ccccc1Cc1nc2cc(C)c(C)cc2[nH]c1=O,0.0,0.6,7.0,6.8
Oc1ccccc1CNCc1ccccn1,-0.6,-0.3,-4.6,76.5*
Cc1ccc(-c2cnc3c(Nc4ccc5[nH]ccc5c4)nccn23)cc1,0.8,0.6,3.2,13.5
Cn1ccnc1C1(O)CCN(CC(=O)N2CCCCC2)CC1,1.0,0.3,-5.2,19.2
Cn1c(SCC#N)nnc1-c1cccc([N+](=O)[O-])c1,-0.3,-1.5,32.2*,-5.1
COc1ccc2c(c1)OCC(c1nc3cc(-c4cn[nH]c4)c(F)cc3[nH]1)C2 (stereo unspecified),0.0,0.3,84.2*,-5.1
Cc1ccc([N+](=O)[O-])cc1NC(=O)c1ccccc1Cl,0.1,1.2,2.9,5.5
SMILES,FBW7 activator,GPR151 ag,TEAD-YAP inh,MITF primary
COc1cc(NC(=O)C2CCN(c3ccc(Nc4ccccc4)nn3)CC2)cc(OC)c1OC,1.1,-1.0,-14.8,9.9
CC(C)NC(=O)N1CCC(c2nnc(C3CC3)s2)CC1,2.1*,-0.7,3.9,12.0
Cc1nc2c(c(C)c1CCC(=O)N1CCCCCC1)c(=O)n(C)c(=O)n2C,0.1,-0.4,50.7*,-0.3
O=C(OCc1ccccc1)c1ccc(N2C(=O)C3C4c5ccccc5C(c5ccccc54)C3C2=O)cc1 (stereo unspecified),0.0,1.7,1.7,-11.9
Nc1c(C(=O)c2ccc(F)cc2)sc2nc(-c3ccccc3)cc(-c3ccco3)c12,0.0,2.2,7.1,63.4*
O=C(O)c1cc2c(ccc3ccccc32)o1,0.0,-0.9,-11.8,-4.9
c1cc(-n2cnc3c(NC4CC4)nc(N4CCC(N5CCOCC5)CC4)nc32)cs1,-0.1,-1.0,45.8*,10.2
